# Measurements taken from the supplement of paper PMC8728848.
# This is one part of a sample in which the strongest signals are shown more often than they occur.
# B1: 4F2hc (Homo sapiens), P08195 (protein)
# chain: WWHTGALYRIGDLQAFQGHGAGNLAGLKGRLDYLSSLKVKGLVLGPIHKNQKDDVAQTDLLQIDPNFGSKEDFDSLLQSAKKKSIRVILDLTPNYRGENSWFSTQVDTVATKVKDALEFWLQAGVDGFQVRDIENLKDASSFLAEWQNITKGFSEDRLLIAGTNSSDLQQILSLLESNKDLLLTSSYLSDSGSTGEHTKSLVTQYLNATGNRWCSWSLSQARLLTSFLPAQLLRLYQLMLFTLPGTPVFSYGDEIGLDAAALPGQPMEAPVMLWDESSFPDIPGAVSANMTVKGQSEDPGSLLSLFRRLSDQRSKERSLLHGDFHAFSAGPGLFSYIRHWDQNERFLVVLNFGDVGLSAGLQASDLPASASLPAKADLLLSTQPGREEGSPLELERLKLEPHEGLLLRFPYAA
# Key:
# Assay in all cases: glycan array binding signal (z-score within array); higher = stronger binding
# Settings in all cases: glycan notation: IUPAC condensed, linker removed
# [1] = biological target: Fuc(a1-2)Gal(b1-4)GlcNAc(b1-2)Man(a1-3)[Fuc(a1-2)Gal(b1-4)GlcNAc(b1-2)Man(a1-6)]Man(b1-4)GlcNAc(b1-4)GlcNAc
# In short: (§1)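 Glycan array data came from 3228 arrays in the Consortium for Functional Glycomics database, and only arrays with an available protein sequence were kept. Glycan names were put into IUPAC-condensed notation, and columns mapping to the same glycan were averaged. The binding signal is a within-array Z-score, averaged across arrays of one protein sequence run at different concentrations or buffers and across linkers. A negative Z-score can be read as non-binding.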
# [2] = biological target: Fuc(a1-2)Gal6S(b1-4)Glc6S
# In short: as §1
# [3] = biological target: Fuc(a1-2)Gal6S(b1-4)GlcNAc
# In short: as §1
# [4] = biological target: Fuc(a1-2)[GalNAc(a1-3)]Gal(b1-4)Glc
# In short: as §1
# [5] = biological target: Fuc(a1-3)[Gal(b1-4)]GlcNAc6S
# In short: as §1
# [6] = biological target: Gal(a1-3)[Gal(a1-4)]Gal(b1-4)GlcNAc
# In short: as §1
# Gal(a1-4)GlcNAc = biological target: Gal(a1-4)GlcNAc
# In short: as §1
# [7] = biological target: Gal(b1-3)GalNAc(a1-3)[Fuc(a1-2)]Gal(b1-4)GlcNAc
# In short: as §1
# [8] = biological target: Gal(b1-3)GlcNAc(b1-2)Man(a1-3)[Gal(b1-3)GlcNAc(b1-2)Man(a1-6)]Man(b1-4)GlcNAc(b1-4)GlcNAc
# In short: as §1
# Gal(b1-4)GlcNAc = biological target: Gal(b1-4)GlcNAc
# In short: as §1
# Gal3S(b1-3)GlcNAc = biological target: Gal3S(b1-3)GlcNAc
# In short: as §1
# Gal3S4S(b1-4)GlcNAc = biological target: Gal3S4S(b1-4)GlcNAc
# In short: as §1
# GalNAc(b1-3)Gal = biological target: GalNAc(b1-3)Gal
# In short: as §1
# [9] = biological target: GlcNAc(a1-4)Gal(b1-4)GalNAc
# In short: as §1
# [10] = biological target: GlcNAc(b1-4)[GlcNAc(b1-6)]GalNAc
# In short: as §1
# [11] = biological target: GlcNAc(b1-6)Gal(b1-4)GlcNAc
# In short: as §1
# GlcNAc3Prop(b1-4)GlcNAc = biological target: GlcNAc3Prop(b1-4)GlcNAc
# In short: as §1
# [12] = biological target: GlcNAc6S(b1-3)Gal(b1-4)GlcNAc
# In short: as §1
# Kdn(a2-6)Gal(b1-4)GlcNAc = biological target: Kdn(a2-6)Gal(b1-4)GlcNAc
# In short: as §1
# [13] = biological target: Neu5Ac(a2-3)Gal(b1-3)[Fuc(a1-4)]GlcNAc
# In short: as §1
# [14] = biological target: Neu5Ac(a2-3)Gal(b1-4)GlcNAc(b1-2)Man(a1-3)[Neu5Ac(a2-6)Gal(b1-4)GlcNAc(b1-2)Man(a1-6)]Man(b1-4)GlcNAc(b1-4)GlcNAc
# In short: as §1
# [15] = biological target: Neu5Ac(a2-3)Gal(b1-4)GlcNAc(b1-3)GalNAc
# In short: as §1
# [16] = biological target: Neu5Ac(a2-3)Gal(b1-4)[Fuc(a1-3)]GlcNAc(b1-6)[Neu5Ac(a2-3)Gal(b1-3)]GalNAc
# In short: as §1
# [17] = biological target: Neu5Ac(a2-3)[GalNAc(b1-4)]Gal(b1-4)GlcNAc
# In short: as §1
# [18] = biological target: Neu5Ac(a2-6)Gal(b1-4)GlcNAc(b1-2)Man(a1-3)[GlcNAc(b1-2)Man(a1-6)]Man(b1-4)GlcNAc(b1-4)GlcNAc
# In short: as §1
# [19] = biological target: Neu5Ac(a2-6)Gal(b1-4)GlcNAc(b1-2)Man(a1-6)[Man(a1-3)]Man(b1-4)GlcNAc(b1-4)GlcNAc
# In short: as §1
# [20] = biological target: Neu5Ac(a2-8)Neu5Ac(a2-8)Neu5Ac
# In short: as §1
binder,measurement,setting,value
B1,glycan array binding signal (z-score),[1],-0.399
same,glycan array binding signal (z-score),[2],-0.953
same,glycan array binding signal (z-score),[3],-1.01
same,glycan array binding signal (z-score),[4],6.38
same,glycan array binding signal (z-score),[5],2.68
same,glycan array binding signal (z-score),[6],-0.32
same,glycan array binding signal (z-score),Gal(a1-4)GlcNAc,-0.668
same,glycan array binding signal (z-score),[7],-0.507
same,glycan array binding signal (z-score),[8],3.66
same,glycan array binding signal (z-score),Gal(b1-4)GlcNAc,-0.318
same,glycan array binding signal (z-score),Gal3S(b1-3)GlcNAc,0.65
same,glycan array binding signal (z-score),Gal3S4S(b1-4)GlcNAc,3.95
same,glycan array binding signal (z-score),GalNAc(b1-3)Gal,-0.631
same,glycan array binding signal (z-score),[9],-1.21
same,glycan array binding signal (z-score),[10],0.848
same,glycan array binding signal (z-score),[11],0.103
same,glycan array binding signal (z-score),GlcNAc3Prop(b1-4)GlcNAc,0.691
same,glycan array binding signal (z-score),[12],-1.04
same,glycan array binding signal (z-score),Kdn(a2-6)Gal(b1-4)GlcNAc,0.863
same,glycan array binding signal (z-score),[13],1.08
same,glycan array binding signal (z-score),[14],-0.878
same,glycan array binding signal (z-score),[15],-0.993
same,glycan array binding signal (z-score),[16],3.35
same,glycan array binding signal (z-score),[17],-0.5
same,glycan array binding signal (z-score),[18],-0.141
same,glycan array binding signal (z-score),[19],5.26
same,glycan array binding signal (z-score),[20],-0.566
